Reference: PubChem BioAssay (Tox21)
Results filed as inconclusive are left out. A call without a number means that no potency is given here. Some structures have more than one record in an assay (separate samples or runs), and their calls can disagree. Activity calls are given as the source filed them. Unless noted, the call rests on the fitted dose curve.

system: not listed separately; assay: qHTS assay to identify small molecule that activate the aryl hydrocarbon receptor (AhR) signaling pathway - cell viability counter screen (AID 743086; active means well fitted cell-killing curve with a large enough effect in the repeat runs; further: nearly all actives have a fitted effect of over 45% in size; further: potency means the concentration at half of the fitted maximal effect); details: HepG2-AhR-luc viability, CellTiter-Fluor, 24 h; series mostly up to 70.3 µM
Procedure, shortened: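 HepG2-AhR-luc (HG2L7.5c1) cells, 4000/well, were preincubated 5 h at 37C, exposed to compound in qHTS format for 24 hr at 37C, then given CellTiter-Fluor for 30 min; viability was read as fluorescence in the reporter wells.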

Row | Compound | Potency
1 | CC(=O)OCC(C)OC(C)=O (stereo unspecified) | inactive
2 | CCCCCCCCS(=O)C(C)Cc1ccc2c(c1)OCO2 (stereo unspecified) | inactive
3 | CCCCCCC[N+](CC)(CC)CCCCc1ccc(Cl)cc1 | inactive
4 | O=C1CCCCCN1SSN1CCCCCC1=O | inactive
5 | Cc1cccc(S(=O)(=O)O)c1C | inactive
6 | COc1c(C)c2c(c(O)c1C/C=C(\C)CCC(=O)O)C(=O)OC2 | inactive
7 | CSc1ccc(C(=O)c2[nH]c(=O)[nH]c2C)cc1 | inactive
8 | CCN(C(=O)N(CC)c1ccccc1)c1ccccc1 | inactive
9 | ON=C1CCCC1 | inactive
10 | On1ccccc1=S | inactive
11 | Cc1ccc(O)c(C(C)(C)C)c1 | 61 µM (active) and inactive
12 | O=C1c2ccccc2Cc2ccccc21 | inactive
13 | C[C@H]1[C@H]2CC[C@H]3[C@@H]4CC=C5C[C@@H](N(C)C)CC[C@]5(C)[C@H]4CC[C@]23CN1C | inactive
14 | CCN1/C(=C/C=C/c2sc3ccccc3[n+]2CC)Sc2ccccc21 | 6.68 µM (active)
15 | O=C(OCC1CO1)C1CCCCC1C(=O)OCC1CO1 (stereo unspecified) | inactive
16 | Fc1ccc(C(c2ccc(F)cc2)N2CCN(C/C=C/c3ccccc3)CC2)cc1 | inactive

biological target: Peroxisome proliferator-activated receptor gamma (Homo sapiens) (UniProt P37231); assay: qHTS assay to identify small molecule agonists of the peroxisome proliferator-activated receptor gamma (PPARg) signaling pathway (AID 743094; active means well fitted activation curve with a large enough effect in the signal ratio in the repeat runs, not every such curve was filed as active; the % refers to the signal ratio); details: HEK293H PPARg-UAS-bla, beta-lactamase FRET ratio, 17 h; series mostly up to 57 µM
Sequence (P37231 whole entry, looked up): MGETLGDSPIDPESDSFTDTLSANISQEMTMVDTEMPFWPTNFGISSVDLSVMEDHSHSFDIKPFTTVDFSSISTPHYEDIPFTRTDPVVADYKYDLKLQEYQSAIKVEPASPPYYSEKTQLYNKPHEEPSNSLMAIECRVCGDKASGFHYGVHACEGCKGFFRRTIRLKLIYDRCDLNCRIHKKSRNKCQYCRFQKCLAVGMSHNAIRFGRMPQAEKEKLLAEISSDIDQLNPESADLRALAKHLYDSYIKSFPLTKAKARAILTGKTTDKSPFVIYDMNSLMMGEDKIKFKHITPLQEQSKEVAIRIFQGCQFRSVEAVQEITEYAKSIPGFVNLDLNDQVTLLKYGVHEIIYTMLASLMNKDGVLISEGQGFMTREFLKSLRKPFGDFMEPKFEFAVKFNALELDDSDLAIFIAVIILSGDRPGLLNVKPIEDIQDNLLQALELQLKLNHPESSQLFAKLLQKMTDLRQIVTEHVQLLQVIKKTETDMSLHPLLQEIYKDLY
Procedure, shortened: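 Stably transfected HEK293H cells (GeneBLAzer PPARg UAS-bla) were incubated with test substances for 17 h at 37C after a 5 h pre-incubation; beta-lactamase activity was then detected by FRET substrate fluorescence.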

Row | Compound | Potency
17 | CN(C)c1ccc(SC#N)cc1 | inactive
18 | NC(=NCCCCCCN=C(N)/N=C(\N)Nc1ccc(Cl)cc1)/N=C(\N)Nc1ccc(Cl)cc1 | inactive
19 | CCOC(=O)c1nc(C(Cl)(Cl)Cl)n(-c2ccc(Cl)cc2Cl)n1 | inactive

biological target: Peroxisome proliferator-activated receptor gamma (Homo sapiens) (UniProt P37231); assay: qHTS assay to identify small molecule antagonists of the peroxisome proliferator-activated receptor gamma (PPARg) signaling pathway (AID 743191); details: HEK293H PPARg-UAS-bla, beta-lactamase ratio, antagonist, 17 h; series mostly up to 62.6 µM; further: nearly all actives have a fitted effect of over 30% in size; further: potency means the concentration at half of the fitted maximal effect
Procedure, shortened: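 GeneBLAzer PPARg UAS-bla HEK293H cells carrying a UAS-driven beta-lactamase reporter were plated at 3000 cells/well, preincubated 5 h at 37C, then given compound for 17 h at 37C; LiveBLAzer B/G FRET substrate was read after 1 h at room temperature.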

Row | Compound | Potency
20 | COc1cc(/C=C/C(=O)O[C@H]2CC[C@]34C[C@]35CC[C@]3(C)[C@@H]([C@H](C)CCC=C(C)C)CC[C@@]3(C)[C@@H]5CC[C@H]4C2(C)C)ccc1O | inactive
21 | CCCCCCCCCCCCCCCC(=O)OC[C@H](O)[C@H]1OC(=O)C(O)=C1O | inactive
22 | O=[N+]([O-])c1ccccc1Nc1ccccc1 | inactive
23 | CCCC1O[C@@H]2C[C@H]3[C@@H]4CCC5=CC(=O)C=C[C@]5(C)[C@H]4[C@@H](O)C[C@]3(C)[C@]2(C(=O)CO)O1 (stereo partly specified) | inactive
24 | CCc1cc(Cc2cc(CC)c(N)c(CC)c2)cc(CC)c1N | 38.9 µM (active)
25 | C1CCCC1 | inactive
26 | Oc1ccc(Cl)cc1Sc1cc(Cl)ccc1O | 13.3 µM (active)
27 | C=C(C)C(=O)OCC[N+](C)(C)C | 2.18 µM (active)
28 | CCCCCOC(=O)CCCC | inactive
29 | CCC(C)(C)C1CCCCC1OC(C)=O (stereo unspecified) | inactive
30 | Clc1ccc2nsnc2c1NC1=NCCN1 | inactive
31 | C[C@@H]1C[C@H]2[C@@H]3CCC4=CC(=O)C=C[C@]4(C)[C@@]3(Cl)[C@@H](O)C[C@]2(C)[C@@]1(OC(=O)c1ccco1)C(=O)CCl | inactive
32 | CC(=O)OCC(C)OC(C)=O (stereo unspecified) | inactive
33 | CCCCCCCCS(=O)C(C)Cc1ccc2c(c1)OCO2 (stereo unspecified) | 56 µM (active)
34 | CCCCCCC[N+](CC)(CC)CCCCc1ccc(Cl)cc1 | inactive
35 | O=C1CCCCCN1SSN1CCCCCC1=O | inactive
36 | COc1c(C)c2c(c(O)c1C/C=C(\C)CCC(=O)O)C(=O)OC2 | 0.473 µM (active)
37 | CCN(C(=O)N(CC)c1ccccc1)c1ccccc1 | inactive
38 | ON=C1CCCC1 | inactive
39 | Cc1ccc(O)c(C(C)(C)C)c1 | inactive
40 | C[C@H]1[C@H]2CC[C@H]3[C@@H]4CC=C5C[C@@H](N(C)C)CC[C@]5(C)[C@H]4CC[C@]23CN1C | inactive
41 | Fc1ccc(C(c2ccc(F)cc2)N2CCN(C/C=C/c3ccccc3)CC2)cc1 | inactive
